PNC assembly inh – blocks assembly of the perinucleolar compartment | PC3M PTB-GFP, PNC prevalence imaging, 16 h; active compounds read low | activity change (PNC), negative = inhibition, % at 10 µM | 3.1% of 140,000 active;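 active = readout at or below -70, meaning at least 70% loss of cells showing the perinucleolar compartment, a nuclear body marking cancer cells; inconclusive = readout between -30 and a set limit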;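 also: plate controls were DMSO wells for no effect and camptothecin positive control wells for full effect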
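PC3M cells stably expressing PTB-GFP, 750–1000 cells/well, treated 16 h at 37 °C with compound (23 nl of library stock), in duplicate. After paraformaldehyde fixation and Hoechst stain, imaged at 20x; PNC prevalence scored by image analysis.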
Tau fluor counter – counter-screen for tau fibril formation inhibitors; tau K18 P301L Alexa594 fluorescence, heparin fibrillization; Potency, µM (doses to about 57.7 µM), for inactives: at the top dose activity change, negative = decrease; 0.93% of 280,000 active; also: potency is read from the fitted curve at half-maximal effect; nearly all actives have a fitted effect of over 55% in size
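Human K18 P301L tau (15 uM unlabeled plus 0.24 uM Alexa 594-labeled, final) in 100 mM sodium acetate pH 7 was mixed with compound and 20 uM heparin and incubated 6 hr at 37 C.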
Tau ThT inhib – blocks human tau fibril formation measured by thioflavin T. recombinant tau K18 P301L (four-repeat tau fragment), heparin-induced fibrillization, ThT fluorescence. Potency, µM (top dose mostly 57.4 µM), without a hit: at the highest dose activity, negative = inhibition, most hits filed as inhibitors. 2.1% of 270,000 active; also: potency is read from the fitted curve at half-maximal effect; nearly all actives have a fitted effect of over 55% in size
Target sequence (P10636 561-689 P618L limits assumed): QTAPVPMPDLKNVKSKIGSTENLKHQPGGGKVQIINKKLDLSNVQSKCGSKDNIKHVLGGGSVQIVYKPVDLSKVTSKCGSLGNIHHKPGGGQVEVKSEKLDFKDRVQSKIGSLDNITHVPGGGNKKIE
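Tau K18 P301L fragment (15 uM unlabeled plus 0.24 uM Alexa 594-labeled) in 100 mM sodium acetate pH 7 with compound, fibrillization induced by 20 uM heparin for 6 hr at 37 C. Thioflavin T (30 uM) added, fluorescence read after 1 hr (ex 450, em 510 nm).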
Tau FP inhib – tau fibrillization inhibition (FP) | P10636 | K18 P301L tau heparin fibrillization, Alexa594 FP, 6 h | Potency, µM (titrated, usually from 57.7 µM), inactives show top-dose activity, negative = inhibition, usual class: inhibitors | 0.39% of 280,000 active | AID 1468; also: potency is read from the fitted curve at half-maximal effect; nearly all actives have a fitted effect of over 55% in size
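FP of Alexa 594-tau after heparin (20 uM) induction. Substrate: human K18 P301L, 15 uM unlabeled, 0.24 uM labeled. Buffer 100 mM sodium acetate pH 7. 6 hr, 37 C.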
TRb SRC2 PPI – disrupts binding of human TR beta to SRC2 | P10828 | TRbeta-SRC2 peptide binding, fluorescence polarization; receptor liganded with 1 µM T3 | Potency, µM (series often up to 106 µM), for the others: top-dose activity change, negative = inhibition, usual class: inhibitors | 0.065% of 280,000 active;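 also: potency is read from the fitted curve at half-maximal effect; plate controls were bound peptide for no effect and peptide without receptor for full effect; nearly all actives have a fitted effect of over 50% in size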
Target sequence (P10828 whole entry, looked up): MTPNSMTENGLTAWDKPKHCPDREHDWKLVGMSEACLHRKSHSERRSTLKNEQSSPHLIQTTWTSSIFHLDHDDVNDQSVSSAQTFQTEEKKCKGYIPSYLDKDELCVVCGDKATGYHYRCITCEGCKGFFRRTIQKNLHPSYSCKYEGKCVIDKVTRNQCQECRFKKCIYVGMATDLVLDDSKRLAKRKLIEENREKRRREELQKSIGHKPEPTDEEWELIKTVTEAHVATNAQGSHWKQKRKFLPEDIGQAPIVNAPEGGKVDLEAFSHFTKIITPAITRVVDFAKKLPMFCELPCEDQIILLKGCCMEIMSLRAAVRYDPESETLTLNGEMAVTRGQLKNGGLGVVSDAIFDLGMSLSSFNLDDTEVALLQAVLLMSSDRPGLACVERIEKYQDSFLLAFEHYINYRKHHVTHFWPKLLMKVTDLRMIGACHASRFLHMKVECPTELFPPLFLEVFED
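A fluorescence polarization screen tested compounds at multiple concentrations against complex formation between 0.6 uM TRb ligand-binding domain and 20 nM Texas Red SRC2 peptide, with 1 uM T3 present; readout after 5 hr.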
TexasRed fluor – counter-screen for TRb-SRC2 inhibitors: fluorescence interference; TRb/SRC2 Texas Red total fluorescence interference; Potency, µM (doses to about 106 µM), without a hit: top-dose fluorescence change, negative = quenching; 0.29% of 280,000 active; active = well fitted curve in either direction with a large enough effect; inconclusive = small, poorly fitted or top-dose-only effect; also: potency is read from the fitted curve at half-maximal effect
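Human TRb ligand-binding domain at 0.6 uM with 20 nM Texas Red SRC2 peptide in Tris buffer containing 1 uM T3 and 5% DMSO, incubated with compound 5 h at ambient temperature. Total fluorescence (555/632 nm) calculated as parallel + 2 × perpendicular.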
The depositor's hits bear a star; ? = inconclusive; / = not tested or not shown; [ ] = another dose, or the depositor's remark. An excerpt weighted towards active compounds, which were near 4.6% of everything screened. Unless noted, calls follow the shape of the dose curve; as a rule, active = well fitted curve in the direction sought with a large enough effect; inconclusive = small, poorly fitted or top-dose-only effect, or another doubt; inactive = no such curve, though single readings can be large; an effect the other way counts as inactive or inconclusive. Unless noted, % is scaled to controls: 0 for no effect and ±100 for the full control effect.

SMILES | PNC assembly inh | Tau fluor counter | Tau ThT inhib | Tau FP inhib | TRb SRC2 PPI | TexasRed fluor
O=C(CSc1ncnc2c(-c3ccc(Cl)cc3)nsc12)c1ccccc1 | 10 | ? | 18µM* | ? | -4% | 3%
CC(=Nc1ccc(O)cc1)c1sc2ccccc2c1O | 16 | ? | 4.5µM* | 13% | -2% | 0%
O=C(CN(CCc1ccccc1)S(=O)(=O)c1ccc(Br)cc1)NCc1ccc(Cl)cc1 | / | -7% | 2% | -14% | -7% | ?
O=C(Nc1cccc(Cl)c1)Nc1nc(-c2ccc(Cl)cc2)cs1 | ? | ? | 4% | ? | 1% | 0%
Cc1nn(Cc2c(Cl)cccc2Cl)c(C)c1NC(=O)c1cc(C(C)C)on1 | -102* | 7% | 3% | -1% | 3% | 4%
CC(=O)c1ccc(NC(=O)c2cc(Cl)nc3ccccc23)cc1 | / | -11% | -5% | -3% | 0% | -2%
CCC1CCC(NC2CCCCNC2=O)CC1 (stereo not given) | -107* | 5% | -5% | -8% | 5% | 1%
Cc1cc(O)c(C(C)C)cc1N=C1CSC(=O)N1 | 25 | ? | ? | -8% | -23% | -3%
CCOC(=O)CSc1nnc(-c2cc(OC)c(OC)c(OC)c2)o1 | / | -13% | -8% | -6% | -8% | -1%
CCCCN(CCCC)CCCNC(=O)c1cc(-c2ccc(Cl)s2)nc2ccccc12 | / | ? | -15% | -10% | -10% | 0.79µM*[quencher]
O=C1C2C3C=CC(C3)C2C(=O)N1CNc1ccc(O)cc1 (stereo not given) | ? | ? | 3.2µM* | 8.9µM* | 25µM* | -1%
CN(C)c1ccc(C=Nc2ccccc2C(N)=O)cc1 | -9 | -17% | ? | 8% | -3% | -5%
Cc1ccccc1OCc1nc2ccccc2c(=O)n1/N=C/c1cccc([N+](=O)[O-])c1 | -9 | 11% | 8% | 4% | -6% | -7%
O=C(/C=C/c1ccc2c(c1)OCO2)N1CCOCC1 | 15 | -12% | -18% | 2% | -3% | 0%
C[C@H](N)c1nnc(SCC(=O)N(C)C)o1 | 28 | -5% | -13% | -6% | 1% | -4%
O=C(Nc1ccc2ccccc2c1)C(=O)C1C(=O)Nc2ccccc21 (stereo not given) | / | -25% | 4µM* | 3% | -6% | -2%
CCOC(=O)CN=C1CC(C)(C)CC2=C1Sc1ncnc(N(C)C)c1N2 | 29 | ? | 16µM* | -19% | -13% | 3%
CN=c1scc(-c2ccccc2F)n1/N=C/c1ccc(O)c(O)c1O | / | 25µM*[quencher] | 14µM* | ? | -4% | -23%
Cc1ccc(CNC(=O)c2cn(C)c3ccc(S(=O)(=O)N4CCOCC4)cc3c2=O)cc1 | / | -27% | 1% | -4% | 2% | -1%
Cc1[nH]n(C(N)=S)c(=O)c1N=Nc1ccc2ccccc2c1 | / | ? | 2.8µM* | 3% | -4% | -6%
Cc1ccc(NS(=O)(=O)c2ccc3nc(-c4ccccc4)[nH]c3c2)c(Cl)c1 | / | ? | 12% | 14µM* | 4% | 0%
O=C(Nc1ccccc1Cl)c1cnccn1 | 11 | 4% | -8% | 11% | -7% | 1%
COc1ccccc1/C=N/N(C(C)=O)c1nc(-c2ccc(F)cc2)cs1 | 9 | -26% | ? | -4% | 7% | 1%
C/C(=N\Nc1nc2ccccc2s1)c1ccc2c(c1)OCO2 | 30 | ? | ? | -1% | -1%[53 µM] | -3%[53 µM]
Cn1nc(-c2ccccn2)nc2c(=O)n(C)c(=O)nc1-2 | / | -20% | 5.6µM* | ? | ? | -3%
SMILES | PNC assembly inh | Tau fluor counter | Tau ThT inhib | Tau FP inhib | TRb SRC2 PPI | TexasRed fluor
CCCC1Nc2ccc(C(=O)O)cc2C2C=CCC12 (stereo not given) | ? | ? | 22µM* | ? | 3% | 8%
O=c1c2c([N+](=O)[O-])cc([N+](=O)[O-])cc2sn1-c1ccc(Br)cc1 | -7 | ? | 14µM* | 22µM* | 4% | 5%
COc1ccc(/C=C/C(=O)c2cc(Br)ccc2O)cc1OC | / | -8% | ? | -10% | 4% | -1%
CS(=O)(=O)c1ccc(N2CCOCC2)c(S(C)(=O)=O)c1 | -107* | 7% | 7% | 11% | 1% | -5%
CCOc1ccccc1CNS(=O)(=O)c1ccc2[nH]c(=O)sc2c1 | -107* | -10% | 2% | -8% | -4% | -4%
COc1ccc(CNC(=O)c2sc3nc4c(c(C(F)(F)F)c3c2N)CCC4)cc1OC | ? | -11% | -6% | 9% | -4% | -2%
Nc1cc2nsnc2cc1Br | 34 | ? | 8.9µM* | ? | ? | -9%
CCN1CCCC1CNC(=O)C(NC(=O)C1CCC(C)CC1)C(C)C (stereo not given) | -14 | 3% | 2% | 5% | -3% | -5%
Cc1cccc(OCC(=O)N/N=C\c2cn(C)c3ccccc23)c1 | / | -24% | -1% | 4%[2.34 µM] | 4% | -6%
CCn1c2ccccc2c2nnc(N3CCN(c4cccc(Cl)c4)CC3)nc21 | / | 18µM*[quencher] | ? | 8% | -2% | -15%
CN1CCN(C(=S)NCCc2ccccc2)CC1 | -82* | 0% | -8% | -1% | 1% | -1%
CCCC(C)NC(=O)c1nc(-c2ccccc2)n(-c2ccccc2)n1 (stereo not given) | 40 | -10% | -10% | -3% | -1% | -1%
O=C(Cn1c(=O)n(Cc2ccc3c(c2)OCO3)c(=O)c2ccccc21)Nc1cccc(Cl)c1 | / | ? | ? | 28µM* | 8% | 1%
CCOC(=O)c1c(NC(=O)CSc2nnc(CNc3ccc(F)cc3)o2)sc(C)c1C | -4 | -28% | -16% | 12% | 1% | -1%
CCOC(=O)CC1=CC(C)(CC(=O)OCC)C(C#N)(C#N)C(N)=C1C#N (stereo not given) | ? | -26% | 28µM* | ? | 11% | -2%
CCCn1c(=N)n(CC(=O)OCC)c2ccccc21 | -21 | 6% | 12% | -4% | 6% | -6%
COc1ccccc1Nc1nc(C)cs1 | ? | ? | 22µM* | ? | 8% | 0%
CC1CCN(S(=O)(=O)c2cnc(Cl)c(Br)c2)CC1 | 57 | -12% | -9% | 2% | 1% | -7%
Cn1c(SCC(=O)Nc2ccc3cn[nH]c3c2)nnc1-c1cccs1 | 0 | -5% | -13% | -10% | 1% | 8%

Assay outcomes deposited in PubChem by National Center for Advancing Translational Sciences (NCATS).
